Results from PubChem BioAssay (NCI).
Several values for one entry are separate records, joined by “and”; a condition that tells them apart may be missing. Identical values can stand only once. This is part of a sample that, as a whole, favours compounds with a hit. Of some 83,000 tested, about 20% had one in any assay.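 Single-concentration screen, 48 h exposure, 96-well plates. Endpoint: percent growth. Below 10 = active.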 Activity calls are given as the source filed them. Where a SMILES comes first, the peptide text is derived from it. The star is where a group is joined. Trt = c1ccc(C(c2ccccc2)(c2ccccc2)*)cc1; Cbz = O=C(OCc1ccccc1)*

How the values were obtained:
Test in all cases: NCI-60 one-dose screen, 48 h (100 = growth as untreated, 0 = no growth, -100 = all killed)
Settings in all cases: 10 µM unless noted
DU-145 prostate = test system: DU-145 prostate
K-562 leukemia = test system: K-562 leukemia
MALME-3M melanoma = test system: MALME-3M melanoma
MDA-MB-231 breast = test system: MDA-MB-231 breast
RXF 393 renal = test system: RXF 393 renal
SF-268 CNS = test system: SF-268 CNS
SF-295 CNS = test system: SF-295 CNS
SF-539 CNS = test system: SF-539 CNS
UACC-257 melanoma = test system: UACC-257 melanoma
M14 melanoma = test system: M14 melanoma

| Compound | growth (DU-145 prostate) | growth (K-562 leukemia) | growth (MALME-3M melanoma) | growth (MDA-MB-231 breast) | growth (RXF 393 renal) | growth (SF-268 CNS) | growth (SF-295 CNS) | growth (SF-539 CNS) | growth (UACC-257 melanoma) | growth (M14 melanoma) |
| --- | --- | --- | --- | --- | --- | --- | --- | --- | --- | --- |
| CCC(=O)Sc1ccccc1C(=O)Nc1ccc(Cl)cc1 | 74.3% (inactive) | 19.4% (inactive) | 6.61% (active) | 67.2% (inactive) | 88.2% (inactive) | 56.4% (inactive) | 35.5% (inactive) | 49.7% (inactive) | 94.7% (inactive) | 42.4% (inactive) |
| CCCCCC(CCCCC)C(=O)O | 119% (inactive) | 99.8% (inactive) | 119% (inactive) | 105% (inactive) | 135% (inactive) | 104% (inactive) | 108% (inactive) | 104% (inactive) | 116% (inactive) | 112% (inactive) |
| CCOc1ccc(-c2nc3ccc(-c4nc5ccc(N6CCN(C)CC6)cc5[nH]4)cc3[nH]2)cc1 | -100% (active) | 24.9% (inactive) | -87.8% (active) | -84.2% (active) | -86.2% (active) | -83.9% (active) | -81.9% (active) | -97.9% (active) | -64.8% (active) | -85.1% (active) |
| CN=C(N)N/N=C(\C)c1ccc2c(c1)Cc1cc(/C(C)=N/NC(N)=NC)ccc1-2 | -35.5% (active) | -7.26% (active) | -65.5% (active) | -33.8% (active) | -21.2% (active) | -61% (active) | -28.1% (active) | -89% (active) | 56.5% (inactive) | -85.7% (active) |
| NC(=S)N/N=C/c1ccc(Cl)s1 | 106% (inactive) | 99.5% (inactive) | 104% (inactive) | 110% (inactive) | 99.9% (inactive) | 102% (inactive) | 103% (inactive) | 100% (inactive) | 104% (inactive) | 105% (inactive) |
| COC(=O)C(CSC(c1ccccc1)(c1ccccc1)c1ccccc1)NC(=O)C(CC(N)=O)NC(=O)OCc1ccccc1 (stereo not drawn) (Cbz-Asn-Cys(Trt)-OMe; configuration not given here) | 13.4% (inactive) | 25.4% (inactive) | 27.1% (inactive) | 12.5% (inactive) | 34.1% (inactive) | 18% (inactive) | 20.1% (inactive) | -22% (active) | 59.1% (inactive) | -57.4% (active) |
| COc1cc(/C=C(/C)C[N+](=O)[O-])ccc1O | 101% (inactive) | 69.7% (inactive) | -12.2% (active) | 89.8% (inactive) | 91.2% (inactive) | 101% (inactive) | 99.3% (inactive) | 105% (inactive) | 33.5% (inactive) | 83.2% (inactive) |
| O=C(Nc1ccccc1)Oc1c(Cl)c(Cl)c(Cl)c(Cl)c1Cl | 110% (inactive) and 101% (inactive) | 101% (inactive) and 93.9% (inactive) | 89% (inactive) and 104% (inactive) | 88.2% (inactive) and 94.2% (inactive) | 113% (inactive) and 110% (inactive) | 94.2% (inactive) and 98.8% (inactive) | 97.4% (inactive) and 91.8% (inactive) | 99.7% (inactive) and 90.6% (inactive) | 109% (inactive) and 103% (inactive) | 101% (inactive) and 95.3% (inactive) |
| O=[N+]([O-])c1ccc2c(N=Nc3ccc4ccccc4c3O)c(O)cc(S(=O)(=O)O)c2c1 | 104% (inactive) | 96.3% (inactive) | 99.9% (inactive) | 74.2% (inactive) | 97% (inactive) | 72.4% (inactive) | 102% (inactive) | 96.9% (inactive) | 99.2% (inactive) | 80.7% (inactive) |
| CCCCCCCCCCCCCCNCc1ccccc1 | 81% (inactive) | 23.8% (inactive) | 92.6% (inactive) | 54.4% (inactive) | 82.3% (inactive) | 94.7% (inactive) | 97.7% (inactive) | 83.2% (inactive) | 99.4% (inactive) | 81.8% (inactive) |
| C=C(Cl)C(=NC(C)(C)C)Nc1ccccc1C | 87.1% (inactive) | 19.8% (inactive) | 83.9% (inactive) | 91.3% (inactive) | 103% (inactive) | 101% (inactive) | 99.3% (inactive) | 99.3% (inactive) | 100% (inactive) | 85.1% (inactive) |
| COC(=O)Nc1nc2ccc(C(=O)c3ccccc3)cc2[nH]1 | 26.8% (inactive) and -20.2% (active) and -19.3% (active) | 6.5% (active) and 4.72% (active) and 4.39% (active) | 26.5% (inactive) and 58.6% (inactive) and 54.1% (inactive) | 51.3% (inactive) and 25.5% (inactive) and 38% (inactive) | -12.3% (active) and -5.96% (active) | 53.7% (inactive) and 21.3% (inactive) and 27.4% (inactive) | 0.877% (active) and -10.3% (active) and -13.1% (active) | 2.99% (active) and -28.1% (active) and -34% (active) | 61% (inactive) and 77.2% (inactive) and 69.8% (inactive) | -24.2% (active) and 0.911% (active) and 20.7% (inactive) |
